Among the data in PubChem BioAssay (EPA / NIEHS) are outcome and AC50 values, retold here.

Results filed as inconclusive are left out. The source made the active and inactive calls. How the source made its calls, unless noted: active means hit-call score of the fitted dose curve at least 0.9, where 1 is the maximum; inconclusive means response in the unintended direction; inactive means score below 0.9.

Test system in one test: not listed separately
In words: VALA_TUBHUV_Antagonist_TubuleLength: VALA Sciences human Umbilical Vein Endothelial Tubule Formation (TUBHUV) Antagonism Assay (AID 2284325). On the procedure:
VALA_TUBHUV_Antagonist is a cell-based, multiplexed assay that uses human umbilical vein endothelial cells (HUVEC). Measurements were taken 72 hours after chemical dosing in a 96-well plate.VALA_TUBHUV_Antagonist_TubuleLength is the one of two assay components measured from the VALA_TUBHUV_Antagonist assay. It is designed to make measurements of tubulogenesis, a form of morphology reporter, as detected with fluorescence intensity signals by HCS Fluorescent Imaging technology. This VALA_TUBHUV_Antagonist assay was designed to detect chemical suppression of tubulogenesis, i.e. antagonism.Data from the assay component VALA_TUBHUV_Antagonist_TubuleLength was analyzed at the endpoint, VALA_TUBHUV_Antagonist_TubuleLength, in the positive analysis fitting direction relative to DMSO as the negative control and baseline of activity. Using a type of morphology reporter, loss-of-signal activity can be used to understand developmental effects. To generalize the intended target to other relatable targets, this assay endpoint is annotated to the neurodevelopment intended target family, where the subfamily is tubulogenesis.
[…]
With `N[C@@H](Cc1cc(I)c(Oc2ccc(O)c(I)c2)c(I)c1)C(=O)O`, the compound was called inactive.

With `CC(C)(c1ccc(O)cc1)c1ccc(O)cc1`, the concentration at half-maximal activity (AC50) was 75.1 µM (active).

For `S=C(S)NCCNC(=S)S.[Mn+2].[S-]C([S-])=NCCN=C([S-])[S-].[Zn+2]`, the call was inactive.

Regarding `CC(C)CCCCCCc1ccc(O)cc1`, the outcome was inactive.

Test system in the next test: not listed separately
The experiment in a line: TAMU_PeakParms_SingleDonor1434_Asystole: Texas A&M University (TAMU) 1.5-hr Human Induced Pluripotent Stem Cell (iPSC)-derived Cardiomyocytes Calcium (Ca+2) Flux Assay for Cardiotoxicity: Asystole (quiescence of beating) (AID 2284328). On the procedure: TAMU_PeakParms is a cell-based, multiplexed-readout assay that uses iPSC-derived cardiomyocytes with measurements taken at 1.5 hours after chemical dosing in a microplate: 384-well plate.TAMU_PeakParms_SingleDonor1434_Chronotopy is a phenotype derived from the peak.freq.avg parameter and uses an EC95 as its POD (95% decrease in beat rate, compared to controls). Peak.Freq.Avg measures the average peak frequency, in beats per second, using Fluorescence intensity as a functional reporter from Calcium (Ca+2) flux assay technology. There is no preprocessing performed on the data used to model this phenotype.Data from the assay component TAMU_PeakParms_SingleDonor1434_Asystole was analyzed into 1 assay endpoint. This assay endpoint, TAMU_PeakParms_SingleDonor1434_Asystole, was analyzed in the positive analysis fitting direction relative to DMSO as the negative control and baseline of activity. Using a type of functional reporter, loss-of-signal activity can be used to understand changes in the cardiac function. To generalize the intended target to other relatable targets, this assay endpoint is annotated to the cardiomyocyte function intended target family, where the subfamily is cessation of beating.
Each test compound from the chemical master plates was transferred into new tissue culture-treated 384-well microplates using acoustic dispensing (Labcyte Echo 550, Beckman Coulter, Indianapolis, IN) in amounts that would result in 5x concentrations (1, 5, 50, 500 uM) in the working plate in a final volume of 50 uL. Chemicals were randomly divided into 16 separate 384-well plates for screening such that the outer-most wells were left empty (308 wells were used on each plate). Fifteen of the plates contained unique test chemicals (n = 65 chemicals, 4 concentrations, one replicate each), positive controls (n = 10 chemicals, one concentration, 3 replicates each), vehicle (0.5% DMSO, n = 12), and media-only (n = 6) wells. Plate 16 contained test chemicals (n = 54 chemicals, 4 concentrations, one replicate each), inter-plate replicates (n = 11 chemicals with replicates, 4 concentrations, one replicate each), and the same design of positive controls and vehicle- and media-only wells as other plates. These plates were stored at -80C until the day of the assay. On assay day, the 5x concentrated chemical working plate was prepared by adding 50 uL cardiomyocyte maintenance medium containing 2.5% v/v DMSO to each well of the microplates. Then, 12.5 uL of 5x concentrated test chemical solution was added to the test plate to yield final concentrations of 0.2, 1, 10, and 100 uM in 0.5% v/v DMSO using the liquid handling robotics of the FLIPR Tetra. FLIPR Tetra settings were optimized to mix and then transfer test chemicals to the microplate at height = 40 uL, speed = 1 uL/sec, and removal speed = 6 mm/sec, resulting in a total volume of 62.5 uL/well with 0.5% v/v DMSO in cardiomyocyte maintenance medium. Immediately after chemical transfer, cells were incubated 37C and 5% CO2 for 90 minutes. Next, the total volume of cell culture medium containing Ca2+ dye (from the Ca2+ flux assay conducted first) was aspirated and replaced with 25 uL/well pre-warmed staining solution with fluorescent probes for nuclei and mitochondria (2.2 ug/mL Hoechst 33342 and 0.2 uM MitoTracker Orange in cardiomyocyte maintenance medium with 1:500 penicillin/streptomycin solution). Microplates were then incubated at standard conditions for 15 minutes, the staining solution was aspirated, and 25 uL/well pre-warmed fresh maintenance medium containing 1:500 penicillin/streptomycin solution was added to each well to wash before proceeding to image acquisition. Images of each well at 10x magnification were acquired in succession using DAPI (Hoechst 33342 for nuclear staining), TRITC (MitoTracker Orange for mitochondrial staining), and FITC (Ca2+ dye) filters.
Turning to `CC(C)(c1ccc(O)cc1)c1ccc(O)cc1`, the outcome was inactive.

For the compound `c1ccc2[nH]c(-c3cscn3)nc2c1`, the result was inactive.

Consider `CC(=O)[C@H]1CC[C@H]2[C@@H]3CCC4=CC(=O)CC[C@]4(C)[C@H]3CC[C@]12C`, for which the result was inactive.

In the case of `CC1(C)C(C=C(Cl)Cl)C1C(=O)OCc1cccc(Oc2ccccc2)c1` (stereo not drawn), the result was inactive.

For `COCCO`, the result was inactive.

Consider `O=C(O)c1ccccc1`, for which the outcome was inactive.

Another test deals with Brachyury (BRA) Protein Expression, Deisenroth Lab, TBXT (gene 6862). The experiment in a line: CCTE_Deisenroth_DEVTOX-GLR_legacy_Bra: (Legacy) CCTE's DevTox GLR-Endo Assay Evaluation of Brachyury (BRA) Protein Expression, Deisenroth Lab (AID 2284329; active means hit-call score of the fitted dose curve at least 0.9, where 1 is the maximum; inactive means score below 0.9). The procedure, abridged: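 High-content imaging of fixed RUES2-GLR cells after a 48-hour differentiation with two compound exposures yields percent cells whose Bra signal exceeds pluripotent control median by 5x BMAD; values are baseline-corrected to DMSO.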
With `OB(O)O`, the compound was classed as inactive.

For `CC(C)(c1ccc(O)cc1)c1ccc(O)cc1`, the concentration at half-maximal activity (AC50) was 49.5 µM (active).

`CCCCC(CC)COC(=O)c1ccccc1C(=O)O` (stereo not drawn): the result was inactive.

The AC50 is the concentration at which the activity in the assay is half-maximal.
